High-throughput results (PubChem BioAssay)
IL-1B inflam inh – qHTS for Inhibitors of Inflammasome Signaling: IL-1-beta AlphaLISA Primary Screen. THP-1 LPS/ATP IL-1B secretion, AlphaLISA, 16 h; stronger effect = lower value. activity change, % at 57.5 µM. hit rate 4.7% among 360,000. AID 743279, 2014; in the data active means activity change below about -50%; inconclusive means mostly about -30% to -49%; further: on the % scale 0 is the no-effect control and ±100 the full control effect
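THP-1 cells pretreated 1 hr with compounds (up to 57.5 uM final), then stimulated with LPS (250 ng/mL final) plus ATP (1.25 mM final); secreted IL-1B measured by AlphaLISA after 16 hr, decreased signal indicating inhibition.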
MCF10A rerep – A quantitative high throughput screen for small molecules that induce DNA re-replication in MCF 10a normal breast cells; MCF 10A DNA re-replication, Hoechst nuclear intensity, 48 h; hit rate 2.9% among 350,000; Potency, µM (doses to about 46.1 µM), without a hit: at the top dose activity, positive = re-replication, hits mostly activators; further: potency means the concentration at half of the fitted maximal effect; % of control where 0% means no effect; nearly all actives have a fitted effect of over 50% in size
Gal4-VP16 FLuc – VP16 counterscreen qHTS for inhibitors of ROR gamma transcriptional activity. Drosophila S2 Gal4-VP16 UAS-luciferase, luminescence, 20 h. Potency, µM (top dose mostly 53.6 µM), inactives show at the top dose activity, negative = inhibition, most hits filed as inhibitors. hit rate 3.5% among 310,000. AID 2546, 2010;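 further: Gal4-VP16 expression switched on by copper sulfate through the metallothionein promoter; potency means the concentration at half of the fitted maximal effect; on the % scale 0 is the no-effect control and ±100 the full control effect; nearly all actives have a fitted effect of over 50% in size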
SW480 rerep – A quantitative high throughput screen for small molecules that induce DNA re-replication in SW480 colon adenocarcinoma cells; Potency, µM (doses to about 46.1 µM), for inactives: at the highest dose re-replication activation, most hits filed as activators; SW480 DNA re-replication, Hoechst DNA content imaging, 48 h; hit rate 1.8% among 340,000; further: potency means the concentration at half of the fitted maximal effect; % of control where 0% means no effect; nearly all actives have a fitted effect of over 55% in size
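First, 250 cells per well were seeded. Next, compound or vehicle (23 nL) was pinned in, plates sat 48 hr at 37 C. Finally Hoechst was added for 40 min before fluorescence scanning.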
RORgamma inh – qHTS for inhibitors of ROR gamma transcriptional activity; Drosophila S2 Gal4-RORgamma UAS-luciferase reporter, 20 h; hit rate 5.4% among 310,000; Potency, µM (titrated, usually from 53.6 µM), without a hit: top-dose activity change, negative = inhibition, usual class: inhibitors; Nuclear receptor ROR-gamma (Mus musculus), P51450; further: potency means the concentration at half of the fitted maximal effect; on the % scale 0 is the no-effect control and ±100 the full control effect; nearly all actives have a fitted effect of over 60% in size
Target sequence (P51450 whole entry, looked up, the tested form may be a part): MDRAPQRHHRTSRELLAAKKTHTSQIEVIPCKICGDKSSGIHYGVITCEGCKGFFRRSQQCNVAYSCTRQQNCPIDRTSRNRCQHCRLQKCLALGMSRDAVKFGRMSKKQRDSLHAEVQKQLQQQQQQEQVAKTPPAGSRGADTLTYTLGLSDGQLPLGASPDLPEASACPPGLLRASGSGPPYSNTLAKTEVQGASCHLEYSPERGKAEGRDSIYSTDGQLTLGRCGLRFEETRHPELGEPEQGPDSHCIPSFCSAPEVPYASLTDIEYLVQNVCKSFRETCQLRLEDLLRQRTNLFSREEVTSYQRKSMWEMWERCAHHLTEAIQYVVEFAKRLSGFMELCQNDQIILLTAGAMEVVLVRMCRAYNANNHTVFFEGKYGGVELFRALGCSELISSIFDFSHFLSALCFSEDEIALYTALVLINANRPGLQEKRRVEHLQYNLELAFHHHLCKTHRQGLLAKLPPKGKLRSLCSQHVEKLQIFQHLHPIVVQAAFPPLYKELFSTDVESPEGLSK
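Stably transfected Drosophila Schneider cells are the test system, with ROR gamma fused to Gal4 and luciferase under UAS control; luminescence is read after 20 hr of 700 uM copper sulfate induction at ambient temperature.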
An asterisk follows results filed as active; [ ] = dose if it differs, or a comment. The list is not random: actives were taken first. Their share in the collection is about 11%. Unless noted, the call rests on the fitted dose curve; in most records, active means well fitted curve in the direction sought with a large enough effect; inconclusive means small, poorly fitted or top-dose-only effect, or another doubt; inactive means no such curve, though single readings can be large; an effect the other way counts as inactive or inconclusive.

Results for COc1ccc2[nH]cc(C=O)c2c1 ?
IL-1B inflam inh: -7.5; MCF10A rerep: -5.8%; Gal4-VP16 FLuc: 0.9%; SW480 rerep: 1.9%; RORgamma inh: 6.6%

How did COc1ccc(-c2cc(C3CCN(CC(O)C(F)(F)F)CC3)[nH]n2)cc1 (configuration not stated) do in these assays?
IL-1B inflam inh: -11.3; MCF10A rerep: 2.3%; Gal4-VP16 FLuc: 0.5%; SW480 rerep: -1.7%; RORgamma inh: -0.4%

What do the screens show for `CCOC(=O)c1c(NC(=O)c2ccc(S(=O)(=O)N3CCOCC3)cc2)sc2c1CCN(C(C)C)C2`?
IL-1B inflam inh: inconclusive; MCF10A rerep: inconclusive; Gal4-VP16 FLuc: -1.2%; SW480 rerep: 4.3%; RORgamma inh: 0.7%

How did CC(C)(C)NC(=O)C(c1ccc(I)cc1)N(CCN1CCOCC1)C(=O)CCCNC(=O)c1ccccc1 (configuration not stated) do in these assays?
Gal4-VP16 FLuc: -6.9%; RORgamma inh: 1.9%

Results for COc1ccc(-c2noc(-c3ccccc3-c3ccccc3)n2)cc1 ?
IL-1B inflam inh: -14.5; MCF10A rerep: 23.1%; Gal4-VP16 FLuc: 12.0%; SW480 rerep: 3.8%; RORgamma inh: 15.8µM*

Results for C=CCn1c(C(c2ccccc2)c2ccccc2)n[nH]c1=S ?
IL-1B inflam inh: 7.0; MCF10A rerep: 0.7%; Gal4-VP16 FLuc: 7.94µM*; SW480 rerep: 0.6%; RORgamma inh: 7.94µM*

What do the screens show for `CC1(C(=O)Nc2cnc3ccccc3c2)CCN1Cc1ccc(-c2ccccc2)o1` (configuration not stated)?
IL-1B inflam inh: -22.1

How did CCn1c(=O)c(C(=O)NNC(=O)c2ccc(Cl)cc2Cl)c(O)c2ccccc21 do in these assays?
IL-1B inflam inh: 13.4; MCF10A rerep: inconclusive; Gal4-VP16 FLuc: inconclusive; SW480 rerep: inconclusive; RORgamma inh: 10µM*

How did COCC(=O)Nc1ccc(Br)cc1C do in these assays?
IL-1B inflam inh: 17.3; MCF10A rerep: -0.3%; Gal4-VP16 FLuc: 8.2%; SW480 rerep: -52.6%; RORgamma inh: 9.1%

Results for CCOC(=O)N1CCN(c2ccc(C(=O)c3ccccc3)cc2F)CC1 ?
IL-1B inflam inh: -22.7; MCF10A rerep: inconclusive; Gal4-VP16 FLuc: -0.1%; SW480 rerep: -4.2%; RORgamma inh: inconclusive

What do the screens show for `CN(NC(=O)Nc1ccccc1)c1cnn(C)c(=O)c1Cl`?
IL-1B inflam inh: 0.0; MCF10A rerep: 2.31µM*; Gal4-VP16 FLuc: 6.1%; SW480 rerep: 2.7%; RORgamma inh: 14.1%

What do the screens show for `CCc1nnc(NS(=O)(=O)c2ccc(N/C=C/C(=O)c3ccc(C)cc3)cc2)s1`?
IL-1B inflam inh: 4.0; MCF10A rerep: 18.4µM*; Gal4-VP16 FLuc: 0.9%; SW480 rerep: -12.4%; RORgamma inh: 34.2%

What do the screens show for `CC1CCCCN1C(=O)COC(=O)c1cc([N+](=O)[O-])ccc1N` (configuration not stated)?
IL-1B inflam inh: inconclusive; MCF10A rerep: 6.3%; SW480 rerep: 3.5%

Results for CC(C)(C)C(=O)Nc1ccccc1N1CCN(c2ccc(F)cc2)CC1 ?
IL-1B inflam inh: 5.1; MCF10A rerep: 20.6µM*; Gal4-VP16 FLuc: 6.0%; SW480 rerep: 0.3%; RORgamma inh: 11.7%

Results for N#CC1=C(N)Oc2c(ccc3cccnc23)C1c1ccccc1 (configuration not stated) ?
IL-1B inflam inh: 74.4; MCF10A rerep: 14.6µM*; Gal4-VP16 FLuc: -3.9%; SW480 rerep: 5.17µM*; RORgamma inh: -25.1%

Results for Cn1c(=O)[nH]c(=O)c2c1nc(CN1CCN(c3cccc(Cl)c3)CC1)n2CCc1ccccc1 ?
IL-1B inflam inh: -18.9; MCF10A rerep: -1.6%; Gal4-VP16 FLuc: -1.8%; SW480 rerep: 15.0%; RORgamma inh: -8.8%

How did Cc1ccc(Cc2cnc(NC(=O)/C(C#N)=C/c3ccc(-c4ccc([N+](=O)[O-])cc4)o3)s2)cc1 do in these assays?
IL-1B inflam inh: 12.7; MCF10A rerep: -8.0%; Gal4-VP16 FLuc: 0.3%; SW480 rerep: -8.5%; RORgamma inh: 2.24µM*

Results for N#C/C(=C(\O)Cc1ccccc1)c1nc2ccccc2[nH]1 ?
IL-1B inflam inh: 0.0; MCF10A rerep: 16.6%; Gal4-VP16 FLuc: inconclusive; SW480 rerep: inconclusive; RORgamma inh: 2.82µM*
